Laboratory results published in the supplement of paper PMC6555819.

Tests used:
Test in all cases: PBM binding z-score (relative to random genomic background probes); higher = stronger binding; sequences stand for … in GC…GCGATTGACAGCGTAGAATGAAGG
[1] = test system: PPARg:RXRa DBDmut IVT, anti-RXR (DBD mutation: RXRa K156A/R161A, NR concentration 270 nM, RXRa partner concentration 90 nM)
In short: (§1)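 Binding z-scores were set against random background probes. The data came from custom Agilent 4×180K protein-binding microarrays carrying double-stranded probes with 34-nt variable regions, incubated 1 h with ligand-free nuclear receptor dimers. Partner-specific antibodies detected binding, and scanned fluorescence was regression-normalized.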

[2] = test system: PPARg:RXRa IVT, anti-PPARg (NR concentration 270 nM, RXRa partner concentration 90 nM)
In short: as §1

[3] = test system: PPARg DBDmut:RXRa IVT, anti-PPARg (DBD mutation: PPARg1 K132A/R137A, NR concentration 270 nM, RXRa partner concentration 90 nM)
In short: as §1

[4] = test system: PPARg DBDmut IVT, anti-PPARg (DBD mutation: PPARg1 K132A/R137A, NR concentration 270 nM)
In short: as §1

[5] = test system: PPARg homodimer (NR concentration 180 nM)
In short: as §1

[6] = test system: PXR:RXRa (NR concentration 270 nM, RXRa partner concentration 90 nM)
In short: as §1

[7] = test system: PXR homodimer (NR concentration 270 nM)
In short: as §1

[8] = test system: RARa:RXR (NR concentration 270 nM, RXRa partner concentration 90 nM)
In short: as §1

[9] = test system: RARa homodimer (NR concentration 270 nM)
In short: as §1

[10] = test system: RARb:RXRa (NR concentration 270 nM, RXRa partner concentration 90 nM)
In short: as §1

[11] = test system: RARb homodimer (NR concentration 270 nM)
In short: as §1

[12] = test system: RARg:RXRa (NR concentration 270 nM, RXRa partner concentration 90 nM)
In short: as §1

[13] = test system: RARg homodimer (NR concentration 270 nM)
In short: as §1

[14] = test system: RXRa DBDmut IVT, anti-RXR (DBD mutation: RXRa K156A/R161A, NR concentration 90 nM)
In short: as §1

[15] = test system: RXRa homodimer (NR concentration 180 nM)
In short: as §1

[16] = test system: THRa:RXRa (NR concentration 90 nM, RXRa partner concentration 90 nM)
In short: as §1

[17] = test system: THRa homodimer (NR concentration 90 nM)
In short: as §1

[18] = test system: VDR:RXRa (NR concentration 270 nM, RXRa partner concentration 90 nM)
In short: as §1

[19] = test system: VDR homodimer (NR concentration 270 nM)
In short: as §1

Sequence	PBM binding z-score [1]	PBM binding z-score [2]	PBM binding z-score [3]	PBM binding z-score [4]	PBM binding z-score [5]	PBM binding z-score [6]	PBM binding z-score [7]	PBM binding z-score [8]	PBM binding z-score [9]	PBM binding z-score [10]	PBM binding z-score [11]	PBM binding z-score [12]	PBM binding z-score [13]	PBM binding z-score [14]	PBM binding z-score [15]	PBM binding z-score [16]	PBM binding z-score [17]	PBM binding z-score [18]	PBM binding z-score [19]
ATCTCTAGGTAAAGTTCAGTGTAAGATCGATAGA	2.66	2.9	1.2	1.55	2.13	2.21	2.38	1.53	1.49	2.56	2.72	2.02	2.42	1.71	1.19	1.65	0.624	2.12	2.46
GGAACGAGGGGAAGTTGATAGCAGAGTTTGATGG	1.12	0.62	0.337	0.547	0.593	0.111	0.308	-0.228	0.391	0.243	0.255	-0.0496	-0.0365	0.431	0.0141	-0.105	0.182	-0.234	0.565
CCTATTTGGTCAAGGTCACACACGCTATAGGTAC	2.33	3.67	1.27	1.25	3.05	4.1	2.06	4.39	2.51	4.3	4.51	4.63	4.57	2.35	4.55	4.2	4.49	4.18	3.03
GCGACTGGGGCAAAGCAGGTTACCATCAGGTTGG	3.88	3.6	-0.221	-0.906	0.147	0.343	-0.136	0.899	-1.19	0.889	0.97	0.227	0.303	-0.245	0.557	2.72	-0.213	-0.194	-0.458
ATCGAAAGGTCGACGAGCTGAGTATACACCGTTT	0.472	1.18	0.525	1.06	0.589	2.22	-0.245	2.78	0.204	3.72	2.38	3.86	3.6	1.09	4.01	1.58	-0.705	2.15	0.176
CCTACTGGGCCATCAGGCCATTGATATCAACGTT	3.85	3.8	-0.657	-0.731	0.142	-0.281	-0.336	-0.428	-0.00311	0.28	0.414	-0.00329	0.297	-0.604	-0.42	0.561	0.656	-0.292	-0.112
ACTCGGAGGACAAAGGTCATAGCTACGCCAGTGA	1.2	4.45	0.463	0.599	3.32	5.22	0.775	5.76	1.36	4.83	4.7	6.88	5.24	1.91	6.51	4.13	1.2	4.68	2.55
ATATGTAGGTTACATCCGGTTCATTCAGGCTATG	7.75	7.32	3.76	2.01	1.08	3.66	5.68	1.55	0.415	1.22	1	1.42	1.13	1.95	1.54	2.03	0.768	4.76	4.45
AGCCAAAGTTCACTAGGTAACGTAAGATTCAGCT	2.5	4.42	0.974	0.266	2.28	3.96	2.4	2.78	0.158	4.68	3.85	4.99	5.83	4.29	3.74	1.91	-0.25	3.41	3.46
CCTTACGAGTCACTGACAGGTTATAGCATTTGGA	0.816	0.0297	1.14	0.808	1.1	0.7	0.734	1.15	1.48	0.807	1.23	1.22	0.808	0.998	0.893	0.852	0.813	1.06	0.964
ATCTCTAGGTAAGACTCAATTCAGTGAAGAACGC	1.93	0.919	0.318	1.1	0.738	-0.0296	0.798	0.462	1.25	0.115	0.0312	0.0724	0.455	0.244	0.0675	0.381	0.522	0.199	0.603
TGTCAAAGTTCATAGGTAACGTAAGTATCCACAC	0.217	4.39	1.15	2.16	1.89	5.05	3.32	4.15	0.391	4.9	3.62	5.31	5.2	4.28	5.16	2.58	-0.00989	4.67	4.46
CCAGACAGTTGAGAAGGTAACTCAGCCTCGATTA	0.0699	-0.312	0.611	-0.051	1.22	0.00076	0.294	0.392	1.27	0.189	0.381	0.25	0.293	0.456	0.203	0.25	0.485	0.251	0.252
CGTCCAAGATCATAGGAGGTCAGTGAAGACAGAT	0.389	1.23	0.673	0.577	1.4	2.93	0.844	2.62	0.513	2.25	3.26	2.22	2.22	0.36	2.03	3.98	0.538	2.63	1.21
TCATATGGGTAAAAGGTGAAAGTCGGTGTGGTAA	4.48	4.52	0.558	0.338	1.03	1.61	-0.132	2.3	0.788	1.85	1.98	1.7	0.446	1.05	2.64	1.46	0.164	1.34	-0.0613
